# IMPase Li cell: membrane-permeable IMPase blocker, potentiated with lithium; 210,000 tested, 0.35% active; AID 1457; Potency, µM (highest dose often 59.4 µM), for the others: at the highest dose activity, negative = IMPase inhibition, usual class: inhibitors; CHO-M1 cells, IP1 TR-FRET (IP-One), carbachol + lithium;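 note: IP1 builds up when IMPase is blocked and the TR-FRET signal falls; plate controls were basal vehicle for no effect and high inhibitor control for full effect; nearly all actives have a fitted effect of over 50% in size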
#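 CHO cells stably expressing M1 receptor (2000/well, cultured 16–30 h) treated 30 min at 37C with compound plus low lithium. Cytosolic IP1 by TR-FRET (665/620 ratio and 620 channel) after 10 min lysis; AC50 by Hill fit.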
# HPGD block: HPGD (human) dehydrogenase inhibition | 150,000 tested, 4.3% active | purified HPGD, NADH fluorescence kinetic, PGE2 substrate | Potency, µM, inactives show top-dose activity change, negative = inhibition, hits mostly inhibitors; active = well fitted inhibition curve with a large enough effect, not every such curve was filed as active; inconclusive = small, poorly fitted or top-dose-only effect, or another doubt; inactive = no such curve, though single readings can be large or run the other way
# Target sequence (P15428 whole entry, looked up): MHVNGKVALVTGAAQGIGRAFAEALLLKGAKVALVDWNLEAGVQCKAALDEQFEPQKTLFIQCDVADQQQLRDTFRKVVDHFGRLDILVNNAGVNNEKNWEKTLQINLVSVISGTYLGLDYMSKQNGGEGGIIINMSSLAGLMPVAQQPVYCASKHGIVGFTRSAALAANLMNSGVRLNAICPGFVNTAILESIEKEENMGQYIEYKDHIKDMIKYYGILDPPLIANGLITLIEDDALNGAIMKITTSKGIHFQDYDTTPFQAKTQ
#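 20 nM HPGD preincubated 15 min at room temperature with compound in 50 mM Tris-HCl pH 8, 0.01% Tween 20. Started with 1 mM NAD+ and 30 uM prostaglandin E2; NADH fluorescence (360/450 nm) read 5 times over 30-s intervals, last minus first.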
# KinaseGlo FLuc: Kinase-Glo luciferase inhibition (counter-screen). Q27757. Kinase-Glo luciferase, ATP luminescence, 8 min. Potency, µM (doses to about 38.3 µM), for the others: at the highest dose activity change, negative = inhibition, most hits filed as inhibitors. 200,000 tested, 0.28% active. AID 1379; note: nearly all actives have a fitted effect of over 60% in size
#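 Compound is pinned into ATP-containing buffer (10 uM ATP, imidazole pH 7.2, 7 mM MgCl2). Kinase-Glo luciferase reagent is then added. Light output is recorded following an 8-min room-temperature incubation.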
# ALDH1A1 block: inhibitors of human aldehyde dehydrogenase 1A1; AID 1030; 220,000 tested, 7.3% active; Potency, µM (top dose mostly 75.3 µM), for the others: at the top dose activity, negative = inhibition, actives largely listed as inhibitors; Purified ALDH1A1, NADH fluorescence, propionaldehyde substrate; active = well fitted inhibition curve with a large enough effect, not every such curve was filed as active; inconclusive = small, poorly fitted or top-dose-only effect, or another doubt; inactive = no such curve, though single readings can be large or run the other way;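 note: plate controls were no enzyme wells and a reference inhibitor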
# Target sequence (P00352 whole entry, looked up): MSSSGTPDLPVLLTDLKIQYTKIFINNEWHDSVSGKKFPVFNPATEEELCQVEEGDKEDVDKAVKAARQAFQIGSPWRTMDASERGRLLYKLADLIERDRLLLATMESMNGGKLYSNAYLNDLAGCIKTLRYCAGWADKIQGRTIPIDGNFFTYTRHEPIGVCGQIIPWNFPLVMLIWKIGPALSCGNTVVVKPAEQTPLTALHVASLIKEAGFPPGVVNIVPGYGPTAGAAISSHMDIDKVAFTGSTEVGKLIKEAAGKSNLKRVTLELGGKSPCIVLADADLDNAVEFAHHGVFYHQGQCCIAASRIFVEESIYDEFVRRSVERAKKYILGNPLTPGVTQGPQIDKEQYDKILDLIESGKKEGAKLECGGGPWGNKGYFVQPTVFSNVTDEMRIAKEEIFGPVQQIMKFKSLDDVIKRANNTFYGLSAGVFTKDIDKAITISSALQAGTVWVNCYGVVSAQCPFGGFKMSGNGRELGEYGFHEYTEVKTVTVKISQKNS
# Lamin A splicing: changes lamin A minigene splicing in HeLa cells. 200,000 tested, 0.01% active. Potency, µM (titrated, usually from 46.1 µM), for inactives: at the top dose ratio change, negative = inhibition, actives largely listed as inhibitors. AID 1487. HeLa LMNA splicing GFP/RFP minigene ratio, 48 h; active = well fitted inhibition curve with a large enough effect in the signal ratio, with a control signal flat, not every such curve was filed as active; inconclusive = small, poorly fitted or top-dose-only effect, or effect the other way, or a change in a side signal; the % refers to the signal ratio
#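 S3 HeLa cells stably expressing lamin A-EGFP splicing minigene plus DsRed2, 600 cells/well, 48 h compound exposure at 37C. Laser-scanning cytometry; analysed as GFP (500-530 nm)/RFP (575-640 nm) total intensity ratio; 0.5% DMSO vehicle.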
# The depositor's hits bear a star; ? = inconclusive; / = no result given; ! = a repeat was not active; [ ] = dose if it differs, or a comment. The list is not random: actives were taken first. Their share in the collection is about 9%. Unless noted, calls come from the whole dose curve; as a rule, active = well fitted curve in the direction sought with a large enough effect; inconclusive = small, poorly fitted or top-dose-only effect, or another doubt; inactive = no such curve, though single readings can be large; an effect the other way counts as inactive or inconclusive. Unless noted, % is set by controls: 0 for no effect and ±100 for the full control effect; potency is the fitted concentration of half-maximal effect.
SMILES,IMPase Li cell,HPGD block,KinaseGlo FLuc,ALDH1A1 block,Lamin A splicing
Cc1ccc(CCSc2ccc(C(C)C)cc2)cn1,/,/,/,-10.0%,?
CCc1ccc(NC(=S)NCc2ccccc2)cc1,8.0%,/,-1.3%,-5.6%,/
CCOC(=O)c1c(NC(=S)NC)sc2c1CC(C)(C)SC2,-13.3%,?,-1.4%,25.1µM*,?
COC(=O)c1cccc(C23CC4(C2)[C@H](CN(CC2CCCCC2)[C@@H]4c2ccccc2)C3c2ccc(C(F)(F)F)cc2)c1 (stereo not given in full),5.6%,-9.5%,-5.3%,3.0%,/
CC1CCCC(C)N1C(=O)Cc1ccccc1 (stereo not given),49.0%[38.3 µM],20µM*,-0.1%,?,0.2%
COc1cc(C(=S)N2CCOCC2)ccc1OS(=O)(=O)c1ccccc1[N+](=O)[O-],4.9%,?,-2.9%,?,?
CCOc1ccc(NC(=O)Nc2ccccc2C(N)=O)cc1,5.8%,/,7.08µM*,6.8%,/
Cc1cccc(-c2nc3ccccc3c(=O)n2NC(=S)N(C)C)c1,2.8%,15.8µM*,-2.6%,8.91µM*,-3.8%
Cn1c(N)c(Sc2ccc(F)cc2)c(=O)n(C)c1=O,-0.5%,/,4.1%,6.4%,-6.1%[46 µM]
Cc1ccc(Nc2nc(N)nc(CSc3ncccn3)n2)cc1,18.2%[38.3 µM],-4.7%,18.6%,0.9%,-1.2%
O=C(NC(=S)NNC(=O)c1cnccn1)c1ccc(F)cc1,-2.5%,/,5.4%,28.2µM*,/
Cc1ccsc1/C=N/n1c(C2CCCCC2)n[nH]c1=S,4.5%,12.6µM*,0.0%,?,-3.7%
C/C(=N/NC(=O)c1cc(O)c(O)c(O)c1)c1ccc([N+](=O)[O-])cc1,22.3%,/,0.6%,25.1µM*,/
O=c1c2oc3ccccc3c2[nH]c(=S)n1-c1ccc(F)cc1,11.2µM*,/,1.0%,-6.3%,7.4%[9.22 µM]
O=S(=O)(c1ccc2oc(=S)[nH]c2c1)N1CCCCC1,/,/,/,20µM*,/
CC(C)(C)c1ccc(C(=O)N2CCN(c3nc4ccccc4o3)CC2)cc1,10.5%[38.3 µM],-5.8%,-1.8%,9.3%,?
CCNC(=O)OCC12CC3CC(CC(C3)C1)C2,3.6%,-7.2%,3.3%,?,-1.5%
O=C(O)/C=C/C(=O)Nc1ccc(Oc2ccc(NC(=O)/C=C/C(=O)O)cc2)cc1,0.6%,-8.5%,-0.6%,?,0.1%
O=C(CCCc1nc2ccccc2s1)NC(c1ccccc1)c1ccccc1,7.8%,-3.7%,4.9%,-1.3%,-9.3%
Cc1c2ccccc2c(CSC(=N)N)c2ccccc12,0.6%,?,-7.4%[7.66 µM],14.1µM*!,/
O=C1/C(=C/c2cccs2)NC(=S)N1C1CC1,-4.5%,15.8µM*,6.6%,?,2.0%
COc1ccc(CCNC(=O)Cc2cccs2)cc1,6.5%,35.5µM*,3.4%,2.3%,9.3%
CCN(CC)S(=O)(=O)c1ccc(N2CCOCC2)c(NC(=O)c2ccccc2F)c1,-3.6%,/,-0.4%,?,/
CCOC(=O)Nc1ccc(S(=O)(=O)NC2CCCCC2)cc1,8.5%,/,1.2%,-2.5%,?
Cc1ccc(NC(=O)CSc2cccc[n+]2[O-])c([N+](=O)[O-])c1,-0.8%,/,-2.4%,-55.6%,-8.5%[9.22 µM]
SMILES,IMPase Li cell,HPGD block,KinaseGlo FLuc,ALDH1A1 block,Lamin A splicing
N#Cc1cccc(-c2nc3cnc(Nc4ccccc4)nc3n(C[C@H]3CCCO3)c2=O)c1,9.2%,-10.4%,-0.2%,-10.9%,/
Cn1nnnc1SCC(=O)c1ccco1,-4.9%[38.3 µM],-9.2%,-3.0%,39.8µM*,3.6%
N/C(=N\OC(=O)CCC1CCCC1)c1cccc([N+](=O)[O-])c1,/,/,/,-2.3%,-10.9%
Clc1ccccc1-c1nc(N/N=C/c2cccnc2)c2ccccc2n1,-0.7%[38.3 µM],14.1µM*,-6.2%,?,?
Cc1c(C(=O)N2CCN(S(C)(=O)=O)CC2)oc2ccccc12,19.9%[38.3 µM],-0.7%,-3.2%,?,4.7%
Cc1ccc(Cl)cc1NC(=O)c1cc(S(=O)(=O)N2CCCCCC2)cn1C,/,/,/,/,14.0%[46 µM]
COc1ccccc1Nc1nc(-c2sc(NC(=O)c3ccccc3)nc2C)cs1,-7.6%[38.3 µM],?,-17.7%,12.6µM*,5.2%
CCCN1CCN(C(=O)c2nn(-c3ccc(OC)cc3)c(=O)c3c2c2ccccc2n3C)CC1,-3.6%,/,-2.4%,-0.2%,/
CC(C)CN1CC[C@@]2(CCCN(C(=O)c3cc(C(F)(F)F)cc(C(F)(F)F)c3)C2)C1,4.3%,0.7%,-1.6%,5.1%,/
COc1cc(/C=C/C(=O)Oc2coc(CSc3ncccn3)cc2=O)cc(OC)c1OC,-6.0%,/,-4.1%,?,/
Cc1cc(C(=O)NCC23CC4CC(CC(C4)C2)C3)c(C)o1,4.5%,/,3.7%,?,5.4%[46 µM]
O=C(NCC1CCCO1)c1ccc(COCC(F)(F)C(F)F)cc1 (stereo not given),13.2%[38.3 µM],14.1µM*,3.5%,-1.2%,8.4%
CCCN(CCC)S(=O)(=O)c1ccc2c(c1)CCCN2C(C)=O,6.0%[38.3 µM],-9.4%,-2.7%,5.01µM*,?
S=c1[nH]nc(C2CCCCC2)n1/N=C/c1ccccn1,3.3%,/,-0.4%,3.55µM*,/
O=C1/C(=C/N(C(=O)c2ccco2)c2ccc(Br)cc2)Sc2ccccc21,3.4%,31.6µM*,-20.3%,?,-0.6%
Cc1ccc(-c2noc(CCC(=O)NCc3ccco3)n2)cc1,17.5%[38.3 µM],28.2µM*,-2.8%,?,14.3%
CCOc1cc(NC(=S)Nc2ccccc2)c(OCC)cc1NC(=O)c1ccc(OC)cc1,-8.4%[38.3 µM],-18.8%,-1.3%,22.4µM*,4.2%
CCC1(C)C(Nc2c(C)cccc2C)=NC(=S)N1c1ccc(NC(C)=O)cc1 (stereo not given),/,/,/,3.4%,0.1%
C/C=C/C(=O)OCC(=O)Nc1nc2ccc(C)cc2s1,35.0%[38.3 µM],-12.2%,14.5%,-6.0%,-6.5%
COCCCNC(=S)Nc1ccc(C)cc1[N+](=O)[O-],5.6%,/,-0.6%,?,?
CC(=O)OC1CC2C(C)(C)C(O)C=C[C@@]2(C)C2CC[C@@]3(C)C(c4ccoc4)OC(=O)C4OC43[C@]12C (stereo not given in full),-4.7%,-0.9%,-2.9%,-2.6%,-1.1%
O=C(CSc1nc2ccccc2s1)NCc1ccc2c(c1)OCO2,1.5%,31.6µM*,-1.4%,14.1µM*,-17.9%
Cc1ccc2nc(N3CCN(C(=O)C4COc5ccccc5O4)CC3)sc2c1 (stereo not given),/,/,/,/,4.8%[46 µM]
CC(=O)Nc1ccc(C2NC(C(=O)O)CCC2C)cc1 (stereo not given),/,/,/,3.1%[13.5 µM],/

# Compound activity as filed in PubChem BioAssay.
